# High-throughput results: PubChem, National Center for Advancing Translational Sciences (NCATS)
# A selection: hits, their analogues and other compounds. The true share with any hit is near 11%.
# PNC assembly inh: inhibitors of perinucleolar compartment assembly; PC3M PTB-GFP, PNC prevalence imaging, 16 h; hits give low values; activity change (PNC), negative = inhibition, % at 10 µM; 140,000 tested, 3.1% active; AID 2417;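 active = readout at or below -70, meaning at least 70% loss of cells showing the perinucleolar compartment, a nuclear body marking cancer cells; inconclusive = readout between -30 and a set limit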;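 note: plate controls were DMSO wells for no effect and camptothecin positive control wells for full effect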
#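 Compounds are pinned in duplicate onto adhered PC3M cells stably expressing GFP-tagged PTB and incubated 16 h at 37 C. Cells are then fixed, nuclei stained with Hoechst, and PNC-positive cells counted.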
# ALDH1A1 inh: blocks purified human ALDH1A1 activity; Purified ALDH1A1, NADH fluorescence, propionaldehyde substrate; P00352; 220,000 tested, 7.3% active; Potency, µM (highest dose often 75.3 µM), without a hit: at the top dose activity, negative = inhibition, hits mostly inhibitors;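 note: potency is the fitted concentration of half-maximal effect; plate controls were no enzyme wells and a reference inhibitor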
# HPGD block: blocks human HPGD enzyme activity | purified HPGD, NADH fluorescence kinetic, PGE2 substrate | Potency, µM, without a hit: at the highest dose activity change, negative = inhibition, hits mostly inhibitors | 150,000 tested, 4.3% active | AID 894; note: potency is the fitted concentration of half-maximal effect
# Target sequence (P15428 whole entry, looked up): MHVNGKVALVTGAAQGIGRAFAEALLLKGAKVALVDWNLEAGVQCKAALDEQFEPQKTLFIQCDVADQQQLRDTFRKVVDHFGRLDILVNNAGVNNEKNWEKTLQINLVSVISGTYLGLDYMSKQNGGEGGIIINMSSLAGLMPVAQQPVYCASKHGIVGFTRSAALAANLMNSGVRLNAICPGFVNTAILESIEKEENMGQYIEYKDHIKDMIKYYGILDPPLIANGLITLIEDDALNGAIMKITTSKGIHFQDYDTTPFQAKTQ
#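 20 nM HPGD preincubated 15 min at room temperature with compound in 50 mM Tris-HCl pH 8, 0.01% Tween 20. Started with 1 mM NAD+ and 30 uM prostaglandin E2; NADH fluorescence (360/450 nm) read 5 times over 30-s intervals, last minus first.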
# IMPase Li cell: IMPase inhibition in cells with lithium potentiation. CHO-M1 cells, IP1 TR-FRET (IP-One), carbachol + lithium. Potency, µM (top dose mostly 59.4 µM), for inactives: at the top dose activity, negative = IMPase inhibition, hits mostly inhibitors. 210,000 tested, 0.35% active; active = well fitted curve in the direction sought with a large enough effect; inconclusive = small, poorly fitted or top-dose-only effect, or another doubt; inactive = no such curve, though single readings can be large; an effect the other way counts as inactive or inconclusive;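 note: IP1 builds up when IMPase is blocked and the TR-FRET signal falls; potency is the fitted concentration of half-maximal effect; plate controls were basal vehicle for no effect and high inhibitor control for full effect; nearly all actives have a fitted effect of over 50% in size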
#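 IP1 accumulation measured by competitive TR-FRET in lysed CHO-M1 cells after 30 min compound exposure at 37C, with a small lithium addition to potentiate weak responses. Hill-equation AC50 from ratio and donor-channel data.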
# 12-hLO inh: 12-hLO (ALOX12) enzyme inhibition; P18054; Potency, µM (top dose mostly 57.1 µM), inactives show at the highest dose activity change, negative = inhibition, usual class: inhibitors; 150,000 tested, 0.12% active; purified 12-hLO, xylenol orange hydroperoxide absorbance; active = well fitted curve in the direction sought with a large enough effect; inconclusive = small, poorly fitted or top-dose-only effect, or another doubt; inactive = no such curve, though single readings can be large; an effect the other way counts as inactive or inconclusive; note: potency is the fitted concentration of half-maximal effect; nearly all actives have a fitted effect of over 55% in size
#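 Xylenol orange chromogenic assay: hydroperoxide from 12hLO oxidises Fe(II), giving red-shifted Fe(III)-XO absorbance. Conditions: 150 nM enzyme, 40 uM arachidonic acid, 25 mM Hepes pH 7.0, 0.01% Triton X-100, 30 min, room temperature.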
# IMPase cell inh: membrane-permeable compound that blocks inositol monophosphatase | 120,000 tested, under 10 active | P97697 | CHO-M1 cells, IP1 accumulation, HTRF TR-FRET ratio | inhibition (IP1 accumulation), % at 46.1 µM; active = well fitted curve in the direction sought with a large enough effect in the signal ratio, not every such curve was filed as active; inconclusive = small, poorly fitted or top-dose-only effect, or a change in a side signal; inactive = no such curve, though single readings can be large or run the other way; the % refers to the signal ratio;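 note: cells stimulated with carbachol in lithium chloride buffer; plate controls were DMSO basal wells for no effect and reference inhibitor wells for full effect; higher means more IMPase inhibition seen as more IP1 and lower FRET ratio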
# Target sequence (P97697 whole entry, looked up): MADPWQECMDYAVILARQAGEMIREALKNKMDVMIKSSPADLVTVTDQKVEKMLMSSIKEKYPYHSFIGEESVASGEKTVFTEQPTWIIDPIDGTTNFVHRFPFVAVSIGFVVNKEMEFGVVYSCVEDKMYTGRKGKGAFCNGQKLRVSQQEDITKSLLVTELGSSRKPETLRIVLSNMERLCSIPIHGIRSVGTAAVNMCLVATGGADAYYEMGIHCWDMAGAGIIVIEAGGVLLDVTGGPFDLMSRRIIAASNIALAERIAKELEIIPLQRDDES
#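 CHO-M1, 2000 cells/well, cultured 16–30 h; cpd up to 46 uM; carbachol (50 uM solution, stimulation buffer w/ 50 mM LiCl, pH 7.4), 30 min 37C; IP-One TR-FRET, 10 min RT; Ex 320/Em 665, 620; Hill-fit AC50.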
# An asterisk follows results filed as active; u = inconclusive; x = not tested or not shown; ! = a repeat was not active; [ ] = another dose, or the depositor's remark. Unless noted, calls come from the whole dose curve; as a rule, active = well fitted inhibition curve with a large enough effect (not every such curve was filed as active); inconclusive = small, poorly fitted or top-dose-only effect, or another doubt; inactive = no such curve, though single readings can be large or run the other way. Unless noted, % is set by controls: 0 for no effect and ±100 for the full control effect.
SMILES,PNC assembly inh,ALDH1A1 inh,HPGD block,IMPase Li cell,12-hLO inh,IMPase cell inh
O=C1c2nc3ccccn3c2C(=O)N1Cc1ccccc1,29.0,17.8µM*,u,u,-4.8%,7.6
O=C(NCc1ccccc1)NC1CC2CCC(C1)N2Cc1ccco1 (stereo unspecified),19.6,3.1%,-2.3%,0.5%[38.3 µM],2.9%,14.4
CCN(CC)S(=O)(=O)c1cccc(C(=O)Nc2ccc3c(c2)OCO3)c1,x,u,x,17.3%,x,x
Cc1cccc(OCCOCCn2c(-c3ccc(Cl)cc3)nc3ccccc3c2=O)c1C,x,x,x,x,x,1.4
S=c1nc(-c2ccccc2Cl)n(Cc2cccnc2)c2c1CCCC2,-88.3*,6.4%,-4.4%,-6.8%,4.2%,x
O=C(Oc1ccc(-c2cnc3ccccc3n2)cc1)c1cc([N+](=O)[O-])ccc1Cl,-6.5,0.224µM*,-14.8%,-24.9%[38.3 µM],-7.5%,5.1
O=C(O)c1cc(N=Nc2ccc([N+](=O)[O-])cc2)ccc1O,x,22.4µM*!,-3.3%,-2.9%,-4.9%[11.4 µM],x
O=C(O)CSc1ccc(Oc2ccc(SCC(=O)O)cc2)cc1,x,12.6µM*,x,3.6%,x,x
Cc1cc(C)c2c(c1)[C@@H]1C=CC[C@@H]1[C@H](c1ccc(S(=O)(=O)N3CCOCC3)cc1)N2,-80.9*,25.1µM*,25.1µM*,6.7%,-0.1%,x
O=C(O)Cn1cc(C(=S)N2CCCCC2)c2ccccc21,x,10µM*,x,4.2%,x,x
N#Cc1c(Cl)nc(N/N=C/c2ccccc2)c(Cl)c1Cl,-4.8,-4.3%,u,0.0%,u,x
FC(F)(F)c1ccccc1NC(=S)NN=C1CCCCCC1,x,28.2µM*,x,18.0%,x,x
CCOc1ccc(C(=O)CCN2CCCCCC2)cc1,19.0,0.0631µM*,-14.3%,3.2%[38.3 µM],-6.2%,9.3
Cc1ccc(-n2nnnc2SC(C)C(N)=O)c(C)c1 (stereo unspecified),32.9,-2.2%,-2.2%,-3.4%[38.3 µM],0.2%,-2.8
CN(C)c1ccc(C=Nc2ccccc2)cc1,-11.7,0.891µM*,-16.3%,-6.0%[38.3 µM],3.1%,6.4
CCCCCn1c(=O)c2ccccc2n2c(CCl)nnc12,x,25.1µM*,x,2.8%,x,x
Cc1ccc(NC(=O)CSc2nnc(CNC(=O)c3c(F)cccc3Cl)o2)cc1,-91.3*,-2.8%,-14.3%,3.8%[38.3 µM],-8.8%,5.3
C/C(Cn1cnc([N+](=O)[O-])n1)=N\NC(=O)c1ccc(F)cc1,14.0,u,1.0%,-8.7%,-3.5%,2.9
C[C@@]12C(=O)OC(=O)[C@]1(C)[C@H]1CC[C@@H]2O1,x,6.6%[20.9 µM],-4.5%,16.9%,-1.8%[25.6 µM],7.1[20.6 µM]
O=S(=O)(c1cccc(F)c1)N1CCN(C(=S)NCc2ccccc2)CC1,x,14.1µM*,x,7.9%,x,x
O=C(NNC(=S)NCc1ccc(Cl)cc1)c1ccc(Br)o1,x,-0.5%,x,1.5%,x,x
Cc1ccc(C2=NC(=O)/C(=C/c3cc(O)c(O)c(Br)c3)S2)cc1,x,10µM*,x,80.2%,x,x
CC(=O)N1CCC2(CC1)CCN(C(=O)Nc1cccc(F)c1)CC2,x,12.6µM*,-8.6%,2.4%,3.9%,x
CCOC(=O)c1cnn(-c2c(Cc3ccccc3)c(C)nc3c(-c4ccccc4)c(C)nn23)c1N,-27.5,0.1µM*,-7.9%,26.8%[38.3 µM],1.4%,5.2
O=C(COC(=O)c1cc(-c2cccs2)nc2ccccc12)c1ccc(Br)cc1,x,x,x,x,x,-1.6
O=C(c1sc2cc(F)ccc2c1Cl)N1CCN(c2ccccc2)CC1,u,u,-21.3%,5.2%,2.4%,x
N#CCCn1c(=O)c(-c2cccs2)nc2cnc(Oc3ccccc3)nc21,x,u,u,u,-4.0%,x
O=C(Nc1cccc(F)c1)N1CC2(CCN(S(=O)(=O)c3ccccc3)CC2)C1,x,0.4%,-7.4%,10.7%,2.5%,x
Cc1ccc2c(c1)C=CC(C)N2C(=O)c1ccccc1 (stereo unspecified),-14.4,-5.6%,-11.8%,-3.5%[38.3 µM],-4.5%,-2.6
CCc1ccc(NC(=O)c2cnn(-c3ccccc3)c2C)cc1,40.6,9.3%,2.51µM*,-2.7%,2.2%,x
